Data as given in PubChem BioAssay (NCI).
Compounds without any hit were thinned out: in the full panel of roughly 83,000, 20% have a hit.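 Cell lines were cultured in 96-well plates, exposed to a single compound concentration, and assessed for percent growth 48 hours later.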 Calls of active or inactive are those of the source. The calls were made as follows: active = growth percent below 10; inactive = the rest.

Assays:
Assay in all cases: NCI-60 one-dose screen, 48 h (100 = growth as untreated, 0 = no growth, -100 = all killed)
Settings in all cases: 10 µM unless noted
[1] = test system: EKVX NSCLC
[2] = test system: SN12C renal
[3] = test system: UO-31 renal
[4] = test system: TK-10 renal
[5] = test system: ACHN renal
[6] = test system: CAKI-1 renal
[7] = test system: A498 renal
[8] = test system: MOLT-4 leukemia
[9] = test system: OVCAR-8 ovarian
[10] = test system: OVCAR-5 ovarian
[11] = test system: OVCAR-4 ovarian
[12] = test system: SK-OV-3 ovarian
[13] = test system: OVCAR-3 ovarian
[14] = test system: HS 578T breast
[15] = test system: NCI/ADR-RES ovarian
[16] = test system: T-47D breast
[17] = test system: IGROV1 ovarian
[18] = test system: RPMI-8226 leukemia
[19] = test system: SR leukemia

Measured: growth

CN(C)CCCN1c2nc3ccccc3cc2Sc2cc3ccccc3nc21
inactive: [11] 18.9%
active: [1] -50.9% | [2] -22.4% | [3] -22.7% | [4] -78.2% | [5] -100% | [6] -17.2% | [7] -5.96% | [8] -57.9% | [9] -67% | [10] -58.5% | [12] -35.3% | [13] -81.4% | [14] 2.82% | [15] -23.1% | [16] -71.9%

CN1COc2ccc3ccccc3c2C1
inactive: [1] 96.1% | [2] 87.5% | [3] 32.3% | [4] 105% | [5] 89% | [6] 90.9% | [7] 102% | [8] 90.6% | [9] 93% | [10] 77% | [11] 91.7% | [12] 103% | [17] 86.3% | [13] 98.9% | [15] 89.8% | [16] 88.2%

Cc1c(C(N)=O)sc2c1c(=O)n(Cc1ccccc1)c1nnc(SCC(=O)Nc3ccc(Cl)cc3)n21
inactive: [1] 50.2% | [2] 50.8% | [3] 75.5% | [5] 32.7% | [6] 77% | [7] 40.1% | [10] 64.9% | [12] 24.8% | [17] 23.1% | [15] 82.2%
active: [4] -22.9% | [11] -80.2% | [13] -3.77% | [14] 6.54% | [16] -23.9%

ClC1=C(Cl)C(Cl)=C(Cl)C1=Cc1ccc(Cl)cc1
inactive: [2] 47.2% | [5] 29% | [7] 27.2% | [11] 75.4% | [12] 95.5% | [16] 25.3%
active: [1] -22.6% | [3] -56.9% | [4] 8.54% | [6] -63.5% | [8] 0.492% | [18] -43.2% | [13] -96.8% | [14] -12.2% | [15] -47.5%

COc1ccc2c(c1)C(=O)/C(=C/c1cccc(OCC(=O)c3ccccc3)c1)CC2
inactive: [1] 75.8% | [2] 114% | [4] 107% | [5] 94.4% | [6] 80.4% | [7] 89.2% | [8] 52.7% | [19] 11.1% | [9] 78.6% | [11] 81.5% | [12] 120% | [13] 89.2% | [14] 98.6% | [15] 80.7% | [16] 70.6%
active: [3] 9.87%

O=Nc1ccc(O)c(=O)cc1
inactive: [1] 72.5% | [2] 14.3% | [4] 14.6% | [7] 145% | [8] 14% | [9] 43.8% | [10] 68.1% | [12] 108% | [17] 18.7% | [14] 107% | [15] 38% | [16] 18.5%
active: [3] -36% | [5] 1.32% | [6] -7.71% | [19] 2.22%

Cc1c(C)c(N2C(=O)C=CC2=O)c(C)c(C)c1N1C(=O)C=CC1=O
inactive: [1] 101% | [2] 104% | [3] 53.7% | [4] 119% | [5] 108% | [6] 101% | [7] 78.2% | [8] 72.4% | [9] 96.1% | [11] 104% | [12] 114% | [17] 83.6% | [13] 45.1% | [15] 96.4% | [16] 113%

CC12CCC3C(CCC4CC(=O)/C(=C\O)CC43C)C1CCC(=O)O2 (stereo unspecified)
inactive: [1] 106% | [2] 107% | [3] 55.9% | [4] 115% | [5] 109% | [6] 105% | [7] 115% | [8] 106% | [9] 101% | [10] 95.7% | [11] 112% | [12] 128% | [17] 95.1% | [13] 114% | [15] 96.1% | [16] 117%

CC1=C(C(=O)Nc2ccccc2)C(c2ccc3c(c2)OCCO3)NC(=O)N1 (stereo unspecified)
inactive: [1] 112% | [2] 100% | [3] 87% | [4] 133% | [5] 104% | [6] 95.6% | [7] 101% | [19] 92.9% | [9] 102% | [10] 102% | [11] 106% | [12] 101% | [17] 104% | [13] 106% | [14] 101% | [15] 101% | [16] 101%

Cc1nn(-c2ccccc2)c2nc3c(nc12)C(=O)CCC3
inactive: [1] 93.8% | [2] 90.1% | [3] 66.4% | [4] 104% | [5] 95.5% | [6] 101% | [7] 81.7% | [10] 104% | [11] 81.4% | [12] 99.7% | [17] 96.6% | [13] 98.8% | [14] 97.1% | [15] 94.8% | [16] 79.2%

COC(=O)[C@]1(CCSC)N[C@H](c2cn(-c3ccccc3)nc2C)[C@@H]2C(=O)N(c3ccc(C)cc3)C(=O)[C@@H]21
inactive: [1] 106% | [2] 101% | [3] 77.5% | [4] 104% | [5] 90.7% | [6] 93.9% | [7] 77.2% | [10] 94.6% | [11] 112% | [12] 98.5% | [17] 115% | [13] 114% | [14] 103% | [15] 93.4% | [16] 101%

CC(=O)c1cc(C(=O)c2ccc3c(c2)Sc2ccccc2N3)c2c(C)cc(C)cn12
active: [6] 9.64% | [7] -27.3% | [19] 5.45% | [13] -26.1%
inactive: [1] 34.3% | [2] 20.7% | [3] 22.5% | [4] 34.6% | [5] 12.2% | [8] 19.2% | [10] 39.7% | [11] 39.8% | [12] 21% | [17] 28.3% | [14] 20.5% | [15] 12.9% | [16] 48.2%

COC(=O)[C@]1(CCSC)N[C@H](c2cn(-c3ccccc3)nc2C)[C@@H]2C(=O)N(c3ccccc3)C(=O)[C@@H]21
inactive: [1] 107% | [2] 103% | [3] 90.9% | [4] 118% | [5] 113% | [6] 101% | [7] 93% | [10] 104% | [11] 106% | [12] 95.2% | [17] 118% | [13] 98.7% | [14] 93.7% | [15] 91% | [16] 108%

Cc1nn(-c2ccc(Br)cc2)c2nc3c(nc12)C(=O)C(=O)c1ccccc1-3
inactive: [1] 80% | [2] 95.5% | [3] 63.7% | [4] 140% | [5] 93.1% | [6] 94.9% | [7] 106% | [10] 100% | [11] 88.3% | [12] 93.6% | [17] 81.9% | [13] 101% | [14] 105% | [15] 86.4% | [16] 91.2%

COc1ccc(C(=O)/C=C/c2c(Cl)nc3c(c(C)nn3-c3ccccc3)c2-c2ccc(Br)cc2)cc1
inactive: [1] 109% | [2] 99.4% | [3] 88.1% | [4] 106% | [5] 101% | [6] 100% | [7] 112% | [10] 99.6% | [11] 107% | [12] 97.3% | [17] 116% | [13] 115% | [14] 113% | [15] 108% | [16] 100%

Cc1nn(-c2ccccc2)c2ncc3c(c12)C(=O)N(Cc1ccccc1)C3=O
active: [3] -30.5% | [4] -26% | [5] -21.7% | [6] -0.521% | [7] -10.2% | [11] -57.8%
inactive: [1] 37.3% | [2] 23.7% | [10] 63.6% | [12] 14.7% | [17] 14.7% | [13] 19.2% | [14] 22.7% | [15] 42.1% | [16] 43.4%

CCSc1nnc2n(Cc3ccccc3)c(=O)c3c(C)c(C(N)=O)sc3n12
inactive: [1] 99% | [2] 103% | [3] 67% | [4] 111% | [5] 93.7% | [6] 85.8% | [7] 84.2% | [10] 94.3% | [11] 99.5% | [12] 88.5% | [17] 101% | [13] 119% | [14] 101% | [15] 97.1% | [16] 99.8%

Cc1cc(C)c(OC(=O)CSc2nc3ccccc3c(=O)n2CCc2ccccc2)cc1C
inactive: [1] 64.4% | [2] 91.8% | [3] 63.6% | [4] 124% | [5] 92% | [6] 72.6% | [7] 94.5% | [9] 95.3% | [10] 110% | [11] 101% | [12] 95.7% | [17] 89.4% | [13] 99% | [14] 94.5% | [15] 89.3% | [16] 90.5%

O=C1Nc2ccccc2C12Nc1cc(Cl)ccc1S2 (stereo unspecified)
inactive: [1] 74% | [2] 94.7% | [3] 69.6% | [4] 141% | [5] 99.6% | [6] 70.7% | [7] 107% | [18] 42% | [9] 104% | [10] 104% | [11] 70.4% | [12] 70.9% | [13] 76.3% | [14] 135% | [15] 97.2% | [16] 42.4%
